According to ChEMBL document CHEMBL4513216, “Probing the Open Global Health Chemical Diversity Library for Multistage-Active Starting Points for Next-Generation Antimalarials” (ACS Infect Dis, 2020):
The campaign covered roughly 65,000 compounds. About 2,100 (3.2%) showed an effect of 50% or more. The median lay at about -52%. Only a selection was taken, and strong results are over-represented in it overall.

These compounds were tested on Plasmodium falciparum (assay: Screen against P. falciparum Asexual Blood Stage (ABS), at 5uM). Settings: tested at 5 uM.
Assay type: functional, Dd2

| Compound | INHIBITION [%] |
| --- | --- |
| O=C(NC1CC1)[C@H]1C[C@H]2OCC[C@H]2N(Cc2cccnc2)C1 | -76.1 |
| CN1[C@@H]2CC[C@H]1CN(c1cc(Sc3cccs3)nc(N)n1)CC2 | 19.3 |
| C[C@H]1C[C@@H]2CCN(Cc3ccco3)C[C@H]2O1 | -32 |
| O=C(c1ccncc1F)N1C[C@@H]2OCCN(CC3CC3)[C@@H]2C1 | -66.6 |
| Cc1nc2c(C)cccc2cc1C(=O)N1CCC2(CCCNC2)C1 (stereo not given) | -31.7 |
| Cc1cccc(CNC(CN2CCN(C)CC2)c2ccccc2)c1 (stereo not given) | 83.5 |
| O=C1N(Cc2ccccn2)C[C@H]2CN(C3CCOCC3)CCN12 | -92.3 |
| CC(C)Nc1ccnc(N2Cc3cnc(C(C)(C)C)nc3C2)n1 | 50.1 |
| c1ccc(OC[C@@H]2CCC[C@@]23CNCCO3)nc1 | 66.9 |
| Cc1ccc(C(=O)N2C[C@@H]3OCCN(CC4CCCC4)[C@@H]3C2)cn1 | -30 |
| CCOc1ccc(-c2cc(CCN)ccc2OC)cc1 | -58 |
| COc1ccc(C(=O)N2CCOC3(CNCCOC3)C2)c(OC)n1 (stereo not given) | -97.3 |
| COCCNC(=O)c1cn(C(C)(C)C)c2ncccc12 | -129 |
| FC(F)(F)c1ccc2nc([C@H]3CCN(C4CCCCC4)C3)[nH]c2c1 | 83.6 |
| COCCn1ccnc1CN(Cc1ccccn1)Cc1sccc1C | 92.9 |
| CN(C)C[C@@H]1CN(C2CCN(c3ccc(Cl)cc3)CC2)C[C@@H]1CO | 88.5 |
| CN1CCCCC1c1ncc2c(n1)CCN(Cc1ccc(F)cc1)C2 (stereo not given) | 86.4 |
| O=C(COc1coc(CN2CCCC2)cc1=O)Nc1cc(Cl)ccc1Cl | 80.6 |
| CC(C)N(C)C(=O)C1CCC2(CCNCC2)O1 (stereo not given) | -214 |
| COc1cccc(CN(Cc2ccco2)Cc2[nH]cnc2C)c1 | 86.4 |
| COCc1cncc2c1CCN(Cc1ccccn1)C2 | -65.2 |
| Cc1nc(COC[C@@H]2CC[C@H]3NCC[C@H]3O2)cs1 | -46.5 |

| Compound | INHIBITION [%] |
| --- | --- |
| CO[C@H]1CCN(S(=O)(=O)N(C)C)[C@@H]2CN(Cc3cccnc3)C[C@H]12 | -7.26 |
| Cn1ncc2c1NC(=O)CSC2c1ccc2c(c1)OCO2 (stereo not given) | -86 |
| Cc1[nH]c2ccccc2c1-c1ccnc(NCCN2CCOCC2)n1 | 82.5 |
| c1cnc(N2CCOCC3(CCCN(Cc4cc[nH]n4)C3)C2)nc1 (stereo not given) | -63.1 |
| CCCS(=O)(=O)N1CCN(CCOC)c2nc(C)ccc2C1 | -87 |
| Cc1noc(C)c1CN1CCO[C@H]2CN(C(=O)N3CCCC3)C[C@H]21 | -14.9 |
| O=C(c1ccc(C2CCCN2)s1)N1CCN2CCC1CC2 (stereo not given) | -75.7 |
| c1cc(CN2CCOC3(CCCC3)C2)no1 | -101 |
| Cc1ccc(CN2CCC3(CC2)CCN(Cc2ccco2)CC3)cc1 | 91.7 |
| Cc1ccc(C(O)CN2CCN(Cc3nccn3C)CC2)cc1C (stereo not given) | 80.4 |
| COc1ccnc(CN2CCCC(CCc3ccccc3)C2)c1OC (stereo not given) | 90.1 |
| Cc1nc(-c2ccccc2F)sc1C(=O)N1CCC(=O)CC1 | -67.5 |
| Cc1cc(C)c(CNc2nc3ccccc3cc2CO)c(=O)[nH]1 | 21.9 |
| CCc1nnc(C(C)N2CCCN(C(=O)Oc3ccccc3)CC2)o1 (stereo not given) | -87.2 |
| CC(C1CCN(Cc2c(Cl)ccc(O)c2Cl)CC1)N1CCN(C)CC1 (stereo not given) | 87.2 |
| CCc1cc(N2CCN3CCCCC3C2)n2nccc2n1 (stereo not given) | 6.52 |
| CC(C)CNC(=O)C1(Cc2ccccc2-c2cccs2)CCNC1 (stereo not given) | 71.7 |
| CN1[C@H](Cn2cccn2)C[C@@H]2CN(Cc3cccs3)CC[C@@H]21 | 75.8 |
| CCn1cc(NC(=O)N2CCN(C(=O)Oc3ccccc3)CC2)cn1 | -56.8 |
| CS(=O)(=O)Cc1nc(CN2CC=C(c3ccccc3)CC2)cs1 | -50.8 |
| Cc1cc(CC(=O)N2CCN(CC(C)C)[C@@H]3CS(=O)(=O)C[C@@H]32)ccc1F | -48.2 |
| O=C(c1ccc[nH]1)N1CCCC2(CCCN2Cc2cccnc2)C1 (stereo not given) | -53.7 |

| Compound | INHIBITION [%] |
| --- | --- |
| Fc1cnc(N2CCO[C@H]3CN(CC4CCC4)C[C@H]32)nc1 | -80 |
| O=C(c1cc2ccccc2[nH]c1=O)N1CCC2(CCCNC2)C1 (stereo not given) | -49.9 |
| Oc1cc(C2CCCCN2Cc2cccs2)nc(-c2ccccn2)n1 (stereo not given) | 85.9 |
| CN(C)c1ncc2c(n1)C1(CCN(CC3CC3)C1)COC2 (stereo not given) | -2.79 |
| CCN1CC(=O)NCC12CCN(C(=O)c1ccno1)C2 (stereo not given) | -7.44 |
| Cc1nc(=O)c(CC(=O)N2C[C@H]3CC[C@@H](C2)N(CC2CCC2)C3)c[nH]1 | -30 |
| Cn1ncc2c(N3CCCN4CCC[C@H]4C3)nc(C(C)(C)C)nc21 | -68.8 |
| CC(C)N1CCC2(CCCNC2)C1=O (stereo not given) | 25.4 |
| Cc1nc(COC[C@H]2CC[C@H]3NCC[C@H]3O2)cs1 | -29.9 |
| OCCN1CCC(CNCc2ccc(Br)cc2)CC1 | 86.7 |
| Cc1ccc(CN2CCC3(CCN(S(=O)(=O)c4ccccc4)C3)C2)o1 (stereo not given) | 79.6 |
| O=C(c1cnc(-c2ccccc2)s1)N1CCC2(CC1)OCCO2 | -174 |
| O=C1CSC(c2ccc(Cl)cc2Cl)c2c(n(C3CCOCC3)[nH]c2=O)N1 (stereo not given) | -37.1 |
| Cc1cc(NC2CC3(CCN(Cc4ncccc4F)C3)C2)ncn1 (stereo not given) | -37.1 |
| CCC(C)CN1CCC(n2cc(C3CCCCC3)nn2)CC1 (stereo not given) | 77.1 |
| COc1ccc(-n2cccn2)c(CN2CCOCC(CN(C)C)C2)c1 (stereo not given) | 78.4 |
| CCN1CCC2(CC1)CC(Nc1ncccn1)CO2 (stereo not given) | -11 |
| CCS(=O)(=O)N1CCN(CCOC)c2ncccc2C1 | -58.7 |
| Cc1noc(C)c1CN1C[C@@H]2CN(C(=O)c3cscn3)C[C@@H]2C1 | -82.3 |
| CN1CC[C@@H]2OC[C@H](C(=O)N(C)Cc3ccccn3)C[C@@H]2C1 | -138 |
| O=S1(=O)NCC2(CCNCC2)COc2ccccc21 | -55.2 |
